Bioassay records: PubChem BioAssay, National Center for Advancing Translational Sciences (NCATS)
This excerpt belongs to a sample that is enriched for hits.
CHX counter = counter-screen hit for Shiga toxin inhibitors, cycloheximide | cell reporter, cycloheximide protein synthesis inhibition counterscreen | 300,000 tested, 12% active | max response, %; in the data active = max response mostly above about 13%, no sharp cut-off; inactive = mostly below about 14%; also: read at 38.3 µM for the half of the compounds with a filed dose; 0% is about no effect
Shiga inhibitor = blocks Shiga toxin action in Vero cells; inhibition, % at 38.7 µM; 290,000 tested, 9.2% active; AID 2315; Vero cells, Shiga toxin protein synthesis inhibition reporter; in the data active = inhibition mostly above about 28%, no sharp cut-off; inactive = mostly below about 43%; also: 0% is about no effect
RE007 growth inh = less growth of the S. pombe RE007 Vpr strain | S. pombe RE007 Vpr strain, BacTiter-Glo ATP luminescence, 24 h | Potency, µM (titrated, usually from 92.2 µM), for inactives: top-dose activity change, negative = less growth, actives largely listed as inhibitors | 360,000 tested, 0.21% active | AID 651644; active = well fitted falling curve with a large enough effect; inconclusive = small, poorly fitted or top-dose-only effect; inactive = no such curve, though single readings can be large or run the other way; also: potency is read from the fitted curve at half-maximal effect; % is scaled to controls: 0 for no effect and ±100 for the full control effect; nearly all actives have a fitted effect of over 50% in size
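Fission yeast RE007 carrying one integrated HIV-1 vpr copy, seeded at OD 0.01 in PMG+AL medium with 23 nL pinned compound. Grown 24 h at 30 degrees; viability read by BacTiter-Glo luminescence after 5 min.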
TbPYK inhibitor = blocks Trypanosoma brucei pyruvate kinase. Q57TT1. TbPYK enzyme, Kinase-Glo Plus ATP luminescence, 45 min. Potency, µM (doses to about 76.8 µM), inactives show top-dose activity, negative = inhibition, actives largely listed as inhibitors. 410,000 tested, 0.12% active; also: potency is read from the fitted curve at half-maximal effect; % is scaled to controls: 0 for no effect and ±100 for the full control effect; nearly all actives have a fitted effect of over 50% in size
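Readout: single end-point luminescence (Kinase-Glo Plus, 10 min). Reaction conditions were TbPYK/substrate plus 130 uM ADP, 45 min at RT, pH 7.2 TEA buffer. No-enzyme wells served as controls, and data were normalized before concentration-response fitting.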
Giardia FBPA inh = blocks Giardia fructose-bisphosphate aldolase activity. A8B2U2. purified Giardia FBPA. Potency, µM (doses to about 59.6 µM), inactives show at the highest dose activity, negative = inhibition, actives largely listed as inhibitors. 290,000 tested, 0.71% active. AID 2451; also: potency is read from the fitted curve at half-maximal effect; % is scaled to controls: 0 for no effect and ±100 for the full control effect; nearly all actives have a fitted effect of over 55% in size
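Giardia FBPA (40 nM reagent) was preincubated 10 min at RT with compound (up to 57.5 uM final), then substrate plus GAPDH/TPI/NAD/arsenate coupling system with diaphorase/resazurin was added; resorufin fluorescence (525/598 nm) was read after 20 min.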
LmPK inh = blocks Leishmania mexicana pyruvate kinase activity; Q27686; purified LmPK, Kinase-Glo ATP luminescence, 1 h; Potency, µM (highest dose often 57.5 µM), inactives show at the highest dose activity change, negative = inhibition, usual class: inhibitors; 290,000 tested, 0.37% active; also: potency is read from the fitted curve at half-maximal effect; % is scaled to controls: 0 for no effect and ±100 for the full control effect
Target sequence (Q27686 whole entry, looked up): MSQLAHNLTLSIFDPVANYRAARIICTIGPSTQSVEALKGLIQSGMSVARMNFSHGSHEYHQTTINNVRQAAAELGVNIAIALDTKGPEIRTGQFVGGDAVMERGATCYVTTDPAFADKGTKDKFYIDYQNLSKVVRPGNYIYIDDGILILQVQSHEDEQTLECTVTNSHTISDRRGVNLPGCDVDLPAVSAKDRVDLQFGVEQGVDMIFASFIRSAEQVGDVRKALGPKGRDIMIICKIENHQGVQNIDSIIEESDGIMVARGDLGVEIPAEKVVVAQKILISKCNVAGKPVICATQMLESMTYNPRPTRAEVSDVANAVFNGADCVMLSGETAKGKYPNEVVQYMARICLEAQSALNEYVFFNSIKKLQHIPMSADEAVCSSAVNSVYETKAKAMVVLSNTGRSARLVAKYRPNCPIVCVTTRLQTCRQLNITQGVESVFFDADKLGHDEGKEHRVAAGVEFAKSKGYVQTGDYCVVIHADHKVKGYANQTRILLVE
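Purified LmPK (0.1 nM) converted ADP (0.1 mM) to ATP with PEP (0.5 mM) in imidazole buffer pH 7.2 with KCl and MgCl2, 1 h at room temperature. ATP was read by Kinase-Glo luminescence; data normalized to uninhibited and no-enzyme controls.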
Starred values were filed as active, the others as inactive; ? = inconclusive; / = no result shown; [ ] = another dose, or the depositor's remark. Unless noted, calls follow the shape of the dose curve; as a rule, active = well fitted curve in the direction sought with a large enough effect; inconclusive = small, poorly fitted or top-dose-only effect, or another doubt; inactive = no such curve, though single readings can be large; an effect the other way counts as inactive or inconclusive.

SMILES	CHX counter	Shiga inhibitor	RE007 growth inh	TbPYK inhibitor	Giardia FBPA inh	LmPK inh
Cc1ccn(-c2ccc([N+](=O)[O-])cc2)n1	12*	42*	-11%	0%	1%	0%
CC(C)C[C@@H](CO)N1CCN(Cc2ccc(Br)cc2)CCC1=O	1	-8	-8%	-11%	19%	-1%
CC(=O)Nc1sc(N/N=C\c2ccc(O)cc2)nc1-c1cccs1	27*	68*	-8%	-8%	-18%	20%
Cc1ccc(S(=O)(=O)Nc2ccccc2CNc2ccccn2)cc1	22*	37*	/	3%	-17%	1%
COc1cccc(C(=O)Nc2cc(NC(=O)c3cccs3)ccc2C)c1	7	28	2%	3%	-12%	-4%
CC(C)c1ccc(NC(=O)C2CC3CCC2C3)cc1 (configuration not stated)	53*	86*	?	-5%	-13%	-1%
Cc1ccc(-c2nnc(NC(=O)c3ccc([N+](=O)[O-])o3)o2)c(C)c1	/	/	-17%	-22%	/	/
COc1cccc(CN(C(=O)c2ccc(C(C)(C)C)cc2)C2CCS(=O)(=O)C2)c1 (configuration not stated)	/	/	/	1%	/	/
O=C(CC1C(=O)N(c2ccccc2)C(=O)N1Cc1ccc2c(c1)OCO2)Nc1ccccc1 (configuration not stated)	/	/	/	0%	/	/
CCOc1ccc(CNC(=O)Cn2nc(C)c3sc4ccccc4c3c2=O)cc1	/	/	/	-1%	/	/
N#Cc1cccc(Cn2nnc(-c3ccccc3)n2)c1	13*	21	-4%	-4%	-9%	1%
COc1ccc(O)c(/C=N/NC(=O)c2ccc(CSc3nc(C)cc(C)n3)cc2)c1	61*	71*	8%	-10%	-17%	-1%
COC(=O)N[C@@H](c1cccc(C)c1)C(C(C)=O)C(=O)OC (some centres not stated)	/	/	/	/	-1%	/
CC1=C(C#N)C(=O)NC(=O)/C1=C\c1ccc(-c2cc(C)c(C)cc2[N+](=O)[O-])o1	3	1	?	-26%	?	1%
CCCc1c(C)c2cccc(C)c2[nH]c1=O	-1	15	4%	-3%	-1%	5%
COc1ccc(-c2cc3ccc(OC(C)C(=O)O)cc3oc2=O)cc1 (configuration not stated)	13*	30	11%	-2%	12%	-1%
Clc1ccc(C=NNc2ccccn2)c(Cl)c1	/	/	8%	-4%	/	/
O=c1c2ccccc2sn1-c1cccc(Cl)c1	/	/	10µM*	7.1µM*	/	/
Cc1cc(OCC(=O)Nc2ccc(-c3nc4cc(Cl)ccc4o3)cc2)cc(C)c1Cl	/	/	/	0%	/	/
O=C(Nc1ccc(N2CCCC2)cc1)c1cccc(Cl)c1	25*	52*	-8%	-23%	?	-6%
COc1ccc(/C=C/C(=O)c2ccccc2)cc1Cn1nnc2ccccc21	27*	27*	-3%	4%	0%	-2%
COc1cnn(-c2ccc(C)cc2)c(=O)c1Cl	52*	79*	20%	-13%	1%	-3%
CCOc1cc(/C=C2\SC(=S)N(Nc3ccccc3)C2=O)ccc1O	55*	62*	8%	-22%	1%	?
COc1ccc(-c2nc(SC)n(C(=O)c3ccco3)n2)cc1	33*	59*	-8%	-4%	5%	-6%
COc1ccc(-c2noc(CSc3nnc(C)n3-c3ccc(F)cc3)n2)cc1	/	/	/	0%	/	/
SMILES	CHX counter	Shiga inhibitor	RE007 growth inh	TbPYK inhibitor	Giardia FBPA inh	LmPK inh
COc1ccccc1CNc1ccc([N+](=O)[O-])cc1C	0	-16	6%	6%	-3%	8%
CC(C)(C)C(=O)NC(=S)Nc1ccc(F)cc1	31*	87*	-10%	-12%	-1%	1%
O=c1/c(=C/c2ccc(O)cc2)sc2n1CCCN=2	21	104*	-8%	-26%	-2%	-27%
CCn1nnc2cc(C(=O)Nc3ccc(C)cc3Br)ccc21	/	/	/	4%	/	/
Cc1c(C)c2ccc(OCC(=O)Nc3ccccn3)c(C)c2oc1=O	22*	35*	-14%	?	-7%	-17%
CC(C)NC(=O)c1cc(-c2ccco2)nn1-c1ccc(Cl)cc1	-4	-19	-8%	?	/	-9%
COc1ccc(OC(=O)c2cnn(-c3ccccc3)c2C)cc1	45*	133*	-13%	-10%	-11%	1%
O=C(CCBr)N1CCN(C(=O)CCBr)CC1	/	/	/	1%	-23%	/
Cn1ncc(Br)c1C(=O)N1CCc2ccccc21	-2	16	13%	-9%	-11%	5%
O=C(Nc1ccc(N2CCCC2)cc1)c1ccc(Cl)cc1Cl	47*	47*	16%	-6%	4%	-1%
Cc1ccc(C)c(NC(=O)C(CC(C)C)N2Cc3ccccc3C2=O)c1 (configuration not stated)	/	/	/	-8%	/	/
CC(C)CCNC(=O)NC(=O)COc1ccccc1C#N	19*	30*	?	0%	1%	0%
O=C(Cc1ccccc1)N/N=C/c1ccc(S(=O)(=O)O)o1	-2	-2	7%	2%	8%	4%
CCCN1CCC(=O)N([C@H](CSc2ccc(C)cc2)CC(C)C)CC1	71*	62*	16%	-4%	1%	5%
COc1ccc(NC(=O)CCC(=O)NCCO)cc1	16*	45*	2%	-1%	-3%	3%
Cc1cccc(-c2nc(C#N)c(NCC3CCCO3)o2)c1 (configuration not stated)	44*	89*	8%	0%	2%	2%
CCN(CC)CCN(C(=O)c1ccco1)c1nc2cc(C)cc(C)c2s1	/	/	/	-6%	/	/
COc1ccc(-c2nc3ncccn3c2Br)cc1	28*	73*	-18%	-9%	-5%	?
Cc1cccc(OCC(=O)N(Cc2sccc2C)C2CCS(=O)(=O)C2)c1 (configuration not stated)	/	/	/	-3%	/	/
COc1ccc(CCNC(=O)c2ccc3c(c2)N=C(C)c2ccccc2S3)cc1OC	/	/	/	3%	/	/
Cc1cccc(NCc2ccccc2O)c1	18*	25	16%	-6%	-6%	-2%
O=C(Nc1nc2ccccc2[nH]1)c1ccccc1OC(F)F	24	38	?	-5%	-18%	?
c1ccc2[nH]c(N3CCOCC3)nc2c1	-1	7	5%	1%	1%	-6%
Cc1ccc(-c2nc3ccccc3o2)cc1NC(=S)NC(=O)c1cccs1	32*	98*	-5%	4%	-9%	-2%
Oc1c(C(c2ccccc2F)N2CCOCC2)sc2nc(-c3ccco3)nn12 (configuration not stated)	/	/	/	5%	/	/
